# Screening results deposited in PubChem BioAssay by National Center for Advancing Translational Sciences (NCATS).
# SARS PLP yeast – inhibitors of SARS-CoV papain-like protease in yeast | Potency, µM (series often up to 32.9 µM), actives largely listed as activators | S. cerevisiae expressing SARS-CoV PLpro, growth rescue | 330,000 compounds, 0.19% hits; calls by dose curve; further: nearly all actives have a fitted effect of over 55% in size
# Tb PYK inh – blocks Trypanosoma brucei pyruvate kinase. TbPYK enzyme, Kinase-Glo Plus ATP luminescence, 45 min. Potency, µM (titrated, usually from 76.8 µM), most hits filed as inhibitors. 410,000 compounds, 0.12% hits; further: nearly all actives have a fitted effect of over 50% in size
#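 Activity of T. brucei pyruvate kinase was followed by Kinase-Glo Plus luminescence after the enzyme reacted 45 min at room temperature with 130 uM ADP (final) and substrate. Test compounds were added before ADP at multiple concentrations.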
# RE007 growth inh – less growth of the S. pombe RE007 Vpr strain; Potency, µM (top dose mostly 92.2 µM), usual class: inhibitors; S. pombe RE007 Vpr strain, BacTiter-Glo ATP luminescence, 24 h; 360,000 compounds, 0.21% hits; AID 651644; active means well fitted falling curve with a large enough effect; inconclusive means small, poorly fitted or top-dose-only effect; inactive means no such curve, though single readings can be large or run the other way; further: nearly all actives have a fitted effect of over 50% in size
#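 Fission yeast strain RE007, carrying one chromosomally integrated HIV-1 vpr copy, was seeded at OD 0.01 in PMG+AL medium with 23 nL pinned compound. After 24 h at 30 °C and 99% humidity, viability was read by BacTiter-Glo luminescence.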
# AmpC inh detg – blocks E. coli AmpC beta-lactamase in detergent assay; P00811; AmpC hydrolysis of nitrocefin, absorbance 480 nm, 0.01% Triton; Potency, µM (top dose mostly 114 µM), hits mostly inhibitors; 370,000 compounds, 0.041% hits; further: nearly all actives have a fitted effect of over 25% in size
# Target sequence (P00811 whole entry, looked up): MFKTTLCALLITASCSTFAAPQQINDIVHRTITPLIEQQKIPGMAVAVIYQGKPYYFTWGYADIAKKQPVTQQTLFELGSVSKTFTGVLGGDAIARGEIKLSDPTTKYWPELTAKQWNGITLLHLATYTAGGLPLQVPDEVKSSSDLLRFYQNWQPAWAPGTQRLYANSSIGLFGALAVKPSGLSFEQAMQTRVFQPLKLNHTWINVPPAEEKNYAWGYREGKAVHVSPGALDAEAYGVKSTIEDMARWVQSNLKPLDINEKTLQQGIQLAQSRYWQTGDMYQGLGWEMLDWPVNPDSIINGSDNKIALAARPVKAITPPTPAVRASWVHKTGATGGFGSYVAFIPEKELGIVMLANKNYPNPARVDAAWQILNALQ
#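 AmpC (5.3 nM in the dispensed reagent) in 20 mM phosphate pH 7.0 with 0.01% (detergent screen) or 0.0001% Triton X-100 was preincubated with compounds for 15 min at room temperature. Nitrocefin was then added from an 800 uM solution, and hydrolysis was followed at 480 nm.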
# Sm TGR block – S. mansoni TGR enzyme inhibition; Q962Y6; purified TGR, DTNB reduction, TNB absorbance 405 nm; Potency, µM (doses to about 114 µM), actives largely listed as inhibitors; 360,000 compounds, 3% hits; further: nearly all actives have a fitted effect of over 60% in size
#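 First, TGR (20 nM dispensed) and NADPH were mixed with compound. Second, a 15 min room-temperature incubation followed. Third, further NADPH and then DTNB were added to start the reaction. Finally, TNB absorbance was monitored kinetically.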
# AmpC no deterg – AmpC beta-lactamase inhibition without detergent; AmpC nitrocefin hydrolysis, absorbance 480 nm, 0.0001% Triton; Potency, µM (series often up to 57.1 µM), usual class: inhibitors; 330,000 compounds, 0.52% hits; P00811; further: nearly all actives have a fitted effect of over 20% in size
#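 20 mM phosphate pH 7.0 + 0.01% (detergent screen) or 0.0001% Triton X-100; 5.3 nM AmpC reagent; cpd preinc 15 min RT; nitrocefin (800 uM stock) to start; A480 q20 s × 4 min; Activity was normalised to no-enzyme and no-compound control wells.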
# Numbers stand for hits; . = inactive; ? = inconclusive; / = no result given; [ ] = remark or other dose. This is a sample that favours compounds with a hit; in the whole collection about 3.3% have one here. Unless noted, the call rests on the fitted dose curve; in most records, active means well fitted curve in the direction sought with a large enough effect; inconclusive means small, poorly fitted or top-dose-only effect, or another doubt; inactive means no such curve, though single readings can be large; an effect the other way counts as inactive or inconclusive.
SMILES,SARS PLP yeast,Tb PYK inh,RE007 growth inh,AmpC inh detg,Sm TGR block,AmpC no deterg
Cc1ccc(NC(=O)c2c(C)nc3sc(C(=O)Nc4ccc(F)cc4)c(N)c3c2-c2ccc(C)o2)c(C)c1,/,.,/,.,.,/
CCOC(=O)C1=C(C)N(c2ccccc2)C(=O)/C1=C\c1ccc(O)c(OC)c1,.,.,.,.,3.2µM,.
O=C(NC1CCCCC1)/C(=C/c1ccc(Cl)cc1)NC(=O)c1ccccc1,/,.,/,.,.,/
CCC(c1nnnn1-c1ccc(OC)cc1)N1CCC(n2c(=O)[nH]c3ccccc32)CC1 (stereo not drawn),/,.,.,/,/,/
Cc1cc2c(c(=O)n1Cc1cccnc1)C(c1cccs1)C(C#N)=C(N)O2 (stereo not drawn),.,.,.,.,10µM,.
CCOc1cccc(N2C(=O)/C(=C/c3ccco3)C(=O)NC2=S)c1,.,?,.,?,?,.
CCOC(=O)/C=C/S(=O)(=O)c1ccc(NC(C)=O)cc1,.,.,?,?,0.32µM,.
Cc1cc(C)cc(OCc2ccc(C(=O)O)o2)c1,.,.,.,.,.,.
CCOC(=O)Nc1ccc(C)cc1NC(=O)OCC,.,.,.,.,.,.
CCOC(=O)N1CCN(c2c(F)cc3[nH]c(=S)[nH]c3c2Br)CC1,.,.,.,.,.,28µM
Cc1ccc(NC(=O)COC(=O)/C=C/c2cccs2)cc1,.,.,.,.,.,.
COc1ccccc1C(=O)Nc1nc2n(n1)C(c1ccc(F)cc1)C=C(c1ccc(Cl)cc1)N2 (stereo not drawn),/,.,/,.,.,/
CCCn1c(CCC(=O)O)ccc1-c1ccccc1,.,.,.,?,.,.
CCc1ccc(N(C(C)=O)C2C=CS(=O)(=O)C2)cc1 (stereo not drawn),.,.,.,.,.,0.16µM
CC(=O)C1=C(C)NC(SCC(N)=O)=C(C#N)C1CC(C)C (stereo not drawn),.,?,.,?,?,.
CCc1cccc(CC)c1NC(=O)CCS(=O)(=O)c1ccc(Br)s1,/,.,/,.,.,/
Fc1cccc(/C=N/Nc2cc(N3CCOCC3)ncn2)c1,2.82µM,.,.,.,.,.
COC(=O)c1ccc(NC(=S)Nc2ccccc2)cc1,.,.,.,.,32µM,.
Cc1cccc(C)c1NC(=O)CN(Cc1ccc(Br)cc1)S(=O)(=O)c1ccccc1,/,.,/,.,.,/
O=C(c1cc(-c2ccco2)on1)N1CCc2ccccc2C1,.,.,.,.,13µM,.
Cc1ccc(C(=O)NNC(=O)c2ccc3ccccc3c2)cc1,/,.,.,/,/,/
O=C(c1cc(-c2ccccc2O)on1)N1CCc2ccccc2C1,.,.,.,.,.,.
COc1ccc(C2C(C#N)=C(C)NC3=C2C(=O)c2ccccc23)cc1 (stereo not drawn),.,.,.,.,.,.
CC(=O)c1c(C)[nH]c(C(=O)Nc2cccc(S(=O)(=O)N3CCOCC3)c2)c1C,.,.,.,.,.,.
O=C1NCC(COCc2ccco2)O1 (stereo not drawn),.,.,?,.,45µM,.
SMILES,SARS PLP yeast,Tb PYK inh,RE007 growth inh,AmpC inh detg,Sm TGR block,AmpC no deterg
O=S(=O)(CCSc1nc2ccccc2o1)c1nc2ccccc2s1,.,.,.,.,0.71µM,.
CN(C)Cc1cc(O)c(CN(C)C)cc1O,.,.,.,.,2.5µM,.
Cc1ccc(C)c(Cn2c(=O)n(-c3ccccc3)c(=O)c3c4c(sc32)CCCC4)c1,/,.,/,.,.,/
O=C1CC(N2CCC(c3nc4ccccc4o3)CC2)C(=O)N1c1cc(Cl)cc(Cl)c1 (stereo not drawn),.,.,28µM,.,.,.
COc1ccc(-c2n[nH]c(=S)n2-c2ccc3c(c2)OCCO3)cc1OC,.,?,.,.,.,.
Cc1ccnc(NC(=O)C2CCC(CNc3c(N4CCCC4)c(=O)c3=O)CC2)c1 (stereo not drawn),.,.,.,?,.,2.24µM
CCOC(=O)C1CCN(C(c2ccccc2OC)c2c(O)cc(C)n(CCOC)c2=O)CC1 (stereo not drawn),/,.,/,.,7.1µM,/
NC(=O)CSc1oc(-c2ccco2)nc1S(=O)(=O)c1ccc(Cl)cc1,.,.,.,.,20µM,.
CCOC(=O)c1sc2ccccc2c1OC(=O)c1ccc(C)cc1,.,.,.,.,.,.
CCOC(=O)C1(CCOC)CCN(Cc2ccncc2)CC1,.,.,?,.,.,.
COc1ccc2nc(NC(=O)CSCc3c(C)noc3C)sc2c1,.,.,.,?,.,25µM
CCCSc1oc(-c2ccco2)nc1S(=O)(=O)c1ccccc1,.,.,.,.,56µM,.
Cn1nnnc1SCC1=C(C(=O)O)N2C(=O)C(NC(=O)C3CC3c3ccccc3)C2SC1 (stereo not drawn),.,.,.,.,2.5µM,.
Cc1cccc(-n2c(-c3ccoc3C)n[nH]c2=S)c1,.,?,.,?,.,.
Cc1cc(C)cc(NC(=O)CCCn2c3ccccc3c(=O)c3ccccc32)c1,/,.,/,.,.,/
COc1ccc(OCC(=O)Nc2ccc(C(=O)OCc3cc(=O)n4nc(C)sc4n3)cc2)cc1,/,.,/,.,.,/
CC(CNC(=O)c1ccc(CSc2nc3ccncc3n2Cc2cccc(F)c2)cc1)c1ccccc1 (stereo not drawn),/,.,/,.,.,/
CCCSc1oc(-c2ccco2)nc1S(=O)(=O)c1ccc(Br)cc1,/,.,/,.,.,/
Oc1ccc2c(c1)C1CCCC1(N1CCOCC1)O2 (stereo not drawn),.,.,.,.,28µM,.
CCOc1cc(CNC(=O)c2ccccc2NC(=O)c2nsc3ccccc23)ccc1OC,/,.,/,.,.,/
COc1ccc(-c2n[nH]c(=S)n2-c2ccc(C)cc2)cc1OC,.,5µM,.,.,.,.
COc1ccc(-c2[nH]ncc2C(=O)NCc2ccccc2C)cc1,/,.,/,.,.,/
CSc1nsc(/C=C/Nc2ccc(Cl)cc2)c1C#N,.,.,.,.,.,18µM
CC1=C(C(=O)N2CCOCC2)C(c2ccc(O)cc2)NC(=S)N1 (stereo not drawn),.,.,.,.,.,.
CCOc1ccccc1CNC(=O)CN(c1ccc(C)cc1)S(=O)(=O)N(C)C,/,.,/,.,.,/
CN1CCN(C(c2ccccc2)c2sc3nc(-c4ccco4)nn3c2O)CC1 (stereo not drawn),/,.,/,.,.,/
Cc1cc(C)nc(-n2nc(C)c3c2NC(=O)CC3c2cc(F)ccc2F)n1 (stereo not drawn),/,.,/,.,.,/
Cc1ccccc1-c1nn2c(=O)cc(CN3CCN(C(=O)/C=C/c4ccccc4)CC3)nc2s1,/,.,/,.,40µM,/
